Our source for the outcome values is PubChem BioAssay AID504773 (Broad Institute, 2011).

Measured potencies and affinities stand elsewhere. Active and inactive are the calls of the source.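 How the source made its calls: active means polarization signal falls with dose and the fitted half-maximal concentration is at or below ten times the sample's top valid dose; inconclusive means flat curve at 30 to 70% inhibition, or poor fit; inactive means signal rises, flat within 30%, or potency beyond limit.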

The experiment deals with Golgi-associated PDZ and coiled-coil motif-containing protein (Homo sapiens) (UniProt Q9HD26). Put plainly: potency against CAL PDZ-peptide interaction – biochemical, fluorescence polarization, Cerulean-tagged CAL PDZ, cherry-picks, dose response (AID 504773). As to conditions: CAL PDZ-peptide binding, 1 h; series mostly up to 50 µM.
As for `C/C(=N\NC(=O)c1cc(-c2ccc(C)s2)nc2ccccc12)c1cccnc1`, the compound was called inactive.

On to `COc1ccc(CN2CCCC(N3CCN(c4cccc(Cl)c4)CC3)C2)cc1OC` (configuration not stated), for which the call was inactive.

As to `C=CCOC(=O)C1=C(C)Nc2nc3ccccc3n2C1c1ccncc1` (configuration not stated), the outcome was inactive.

Turning to `O=C(COc1ccccc1)N1CCCCCCC1`, the compound was called inactive.

On to `Cc1ccc(/C=N/NC(=O)NN(C)c2ncc(C(F)(F)F)cc2Cl)cc1`, for which the compound was classed as inactive.

In the case of `Brc1cccc(CNCC2CCCO2)c1` (configuration not stated), the result was inactive.

As for `Cc1ccccc1S(=O)(=O)NC(=NCc1ccc(F)cc1)c1ccccc1`, the compound was classed as inactive.

`CC(CCCC(C)(C)O)NC(=O)c1ccc(OC2CCN(C(=O)C3CC3)CC2)cc1` (configuration not stated): the result was inactive.

Regarding `Cc1cc(C(=O)Nc2ccccc2Cl)c2ccccc2n1`, the compound was called inactive.

In the case of `CN(C)/N=C1\CCS(=O)(=O)c2sccc21`, the outcome was inactive.

Take `CC12CNCC(C)(CN(C3(O)C(=O)Nc4ccc(Br)cc43)C1)C2=O` (configuration not stated): the compound was classed as inactive.

In the case of `O=C(COC(=O)c1ccc(Cl)nc1)Nc1ccc(N2CCCCC2)cc1`, the compound was called inactive.

For `CCOc1c(Cl)cc(CNc2nnnn2C)cc1OC`, the call was inactive.

Turning to `CC(=O)Nc1sc2c(c1C(c1ccccn1)N1CCN(C)CC1)CCCC2` (configuration not stated), the compound was classed as inactive.

In the case of `CCCc1cc2c(cc1NC(=O)c1ccco1)OCO2`, the compound was called inactive.

With `CCOCCCNC(=S)N1CCN(c2nc(-c3ccccc3)cs2)CC1`, the compound was classed as inactive.

With `CC1=C(C#N)C(=O)NC(=O)/C1=C\c1ccc(-c2cc(C)c(C)cc2[N+](=O)[O-])o1`, the compound was classed as inactive.

Consider `Cc1sc2ncn(CC(=O)NCCCC(=O)N3CCN(Cc4ccc5c(c4)OCO5)CC3)c(=O)c2c1C`, for which the compound was called inactive.

As to `CCN(CC)Cc1c(O)ccc2c1O/C(=C\C=C\c1ccccc1)C2=O`, the compound was classed as inactive.

Regarding `Cc1ccc(S(=O)(=O)N2CCN(CCC#N)CC2)cc1`, the compound was called inactive.

For `Cc1ccc2nc(NS(C)(=O)=O)sc2c1`, the compound was classed as inactive.

Take `O=C(c1ccc([N+](=O)[O-])cc1)N1CCC(Cc2ccccc2)CC1`: the result was inactive.

For the compound `CS(=O)(=O)N1CCN(C(=O)c2ccc3c(c2)OCCO3)CC1`, the result was inactive.

As for `CS(=O)(=O)N(CC(=O)N1CCOCC1)c1cccc(F)c1`, the result was inactive.

`CCCC(=O)OCC(=O)Nc1ccccc1C#N`: the compound was classed as inactive.

On to `O=C(NC(=S)NCCCN1CCOCC1)c1ccc(Br)cc1`, for which the result was inactive.

With `COCC(=O)Nc1ccc2nc3n(c(=O)c2c1)CCCCC3`, the compound was called inactive.

Turning to `CNC(=O)c1nnn(Cc2ccccc2)c1NC(C)=O`, the compound was classed as inactive.

For `COc1cc(OC)cc(C(=O)N[C@H](C(=O)Nc2nc3ccc(S(C)(=O)=O)cc3s2)C(C)C)c1`, the compound was classed as inactive.

With `O=C(O)c1ccc(S(=O)(=O)c2ccc3c(c2)C(=O)N(c2ccccc2[N+](=O)[O-])C3=O)cc1`, the compound was called inactive.

In the case of `CCN(CC)CCn1c(SCC(=O)NCc2ccccc2)nc2c(sc3ccccc32)c1=O`, the result was inactive.

For `NC(=O)C1CCN(c2ncccc2[N+](=O)[O-])CC1`, the outcome was inactive.

As to `C(=C/c1nccc2c1[nH]c1ccccc12)/c1ccc2c(c1)OCO2`, the result was inactive.

With `O=C(c1cccc(Oc2c(Cl)cccc2[N+](=O)[O-])c1)N1CCOCC1`, the call was inactive.

Consider `CN(C)c1ccc(P(=O)(OC2CCCCC2)C(O)c2cccnc2)cc1` (configuration not stated), for which the compound was classed as inactive.

As to `C/C(=C/c1ccccc1)C(=O)N1CCN(c2ccccc2)CC1`, the compound was classed as inactive.

As to `COc1ccc(C2/C(=C(/O)c3ccc(C)cc3)C(=O)C(=O)N2C)c(OC)c1` (configuration not stated), the result was inactive.
